Source: the supplement of paper PMC8728848
The full list was thinned out, with the strongest signals kept by preference.

Columns and labels:
Assay in all cases: glycan array binding signal (z-score within array); higher = stronger binding
Details in all cases: glycan notation: IUPAC condensed, linker removed
[1] = molecular target: Fuc(a1-2)Gal(b1-3)GalNAc(a1-3)[Fuc(a1-2)]Gal(b1-4)Glc
How it was run: (§1)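 The binding signal is a Z-score computed within each array. Data were drawn from 3228 arrays in the Consortium for Functional Glycomics database, restricted to those with a known protein sequence. Scores were averaged over arrays of the same protein sequence at different concentrations or buffers, and over linkers, and negative values can be taken as non-binding.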

[2] = molecular target: Fuc(a1-2)Gal(b1-3)[Fuc(a1-4)]GlcNAc
How it was run: as §1

[3] = molecular target: Fuc(a1-2)[Gal(a1-3)]Gal(b1-3)GlcNAc(b1-2)Man(a1-3)[Fuc(a1-2)[Gal(a1-3)]Gal(b1-3)GlcNAc(b1-2)Man(a1-6)]Man(b1-4)GlcNAc(b1-4)[Fuc(a1-6)]GlcNAc
How it was run: as §1

[4] = molecular target: Fuc(a1-2)[Gal(a1-3)]Gal(b1-3)GlcNAc(b1-6)GalNAc
How it was run: as §1

[5] = molecular target: Fuc(a1-2)[Gal(a1-3)]Gal(b1-4)GlcNAc(b1-3)[Fuc(a1-2)[Gal(a1-3)]Gal(b1-4)GlcNAc(b1-6)]GalNAc
How it was run: as §1

[6] = molecular target: Fuc(a1-2)[Gal(a1-3)]Gal(b1-4)[Fuc(a1-3)]GlcNAc(b1-3)GalNAc
How it was run: as §1

[7] = molecular target: Fuc(a1-2)[GalNAc(a1-3)]Gal(b1-3)GlcNAc(b1-6)GalNAc
How it was run: as §1

[8] = molecular target: Fuc(a1-2)[GalNAc(a1-3)]Gal(b1-4)[Fuc(a1-3)]GlcNAc(b1-3)GalNAc
How it was run: as §1

Fuc(a1-3)GlcNAc = molecular target: Fuc(a1-3)GlcNAc
How it was run: as §1

[9] = molecular target: Fuc(a1-3)[Gal(b1-4)]GlcNAc(b1-2)Man
How it was run: as §1

[10] = molecular target: Fuc(a1-3)[Gal(b1-4)]GlcNAc(b1-3)Gal(b1-3)[Fuc(a1-4)]GlcNAc
How it was run: as §1

Fuc(a1-4)GlcNAc = molecular target: Fuc(a1-4)GlcNAc
How it was run: as §1

[11] = molecular target: Gal(a1-4)Gal(b1-3)GlcNAc(b1-2)Man(a1-3)[Gal(a1-4)Gal(b1-3)GlcNAc(b1-2)Man(a1-6)]Man(b1-4)GlcNAc(b1-4)GlcNAc
How it was run: as §1

[12] = molecular target: Gal(a1-4)Gal(b1-4)GlcNAc(b1-3)Gal(b1-4)Glc
How it was run: as §1

[13] = molecular target: Gal(b1-3)GalNAc(b1-4)[Neu5Ac(a2-3)]Gal(b1-4)Glc
How it was run: as §1

[14] = molecular target: Gal(b1-3)GlcNAc(b1-2)Man(a1-3)[Gal(b1-3)GlcNAc(b1-2)Man(a1-6)]Man(b1-4)GlcNAc(b1-4)[Fuc(a1-6)]GlcNAc
How it was run: as §1

[15] = molecular target: Gal(b1-3)[Fuc(a1-4)]GlcNAc(b1-2)Man
How it was run: as §1

[16] = molecular target: Gal(b1-4)GalNAc(b1-3)[Fuc(a1-2)]Gal(b1-4)GlcNAc
How it was run: as §1

[17] = molecular target: Gal(b1-4)GlcNAc(b1-2)[Gal(b1-4)GlcNAc(b1-6)]Man(a1-6)[GlcNAc(b1-4)][Gal(b1-4)GlcNAc(b1-2)[Gal(b1-4)GlcNAc(b1-4)]Man(a1-3)]Man(b1-4)GlcNAc(b1-4)[Fuc(a1-6)]GlcNAc
How it was run: as §1

[18] = molecular target: Gal(b1-4)GlcNAc(b1-3)Gal(b1-4)GlcNAc(b1-3)Gal(b1-4)GlcNAc(b1-2)Man(a1-3)[Gal(b1-4)GlcNAc(b1-3)Gal(b1-4)GlcNAc(b1-3)Gal(b1-4)GlcNAc(b1-2)Man(a1-6)]Man(b1-4)GlcNAc(b1-4)[Fuc(a1-6)]GlcNAc
How it was run: as §1

[19] = molecular target: Gal(b1-4)GlcNAc(b1-3)Gal(b1-4)GlcNAc(b1-3)Gal(b1-4)GlcNAc(b1-3)Gal(b1-4)GlcNAc(b1-2)Man(a1-3)[Gal(b1-4)GlcNAc(b1-3)Gal(b1-4)GlcNAc(b1-3)Gal(b1-4)GlcNAc(b1-3)Gal(b1-4)GlcNAc(b1-2)Man(a1-6)]Man(b1-4)GlcNAc(b1-4)[Fuc(a1-6)]GlcNAc
How it was run: as §1

[20] = molecular target: Gal(b1-4)GlcNAc(b1-6)GalNAc
How it was run: as §1

Gal3S(b1-3)GlcNAc = molecular target: Gal3S(b1-3)GlcNAc
How it was run: as §1

[21] = molecular target: Gal3S(b1-4)[Fuc(a1-3)]Glc6S
How it was run: as §1

GalNAc(a1-3)Gal = molecular target: GalNAc(a1-3)Gal
How it was run: as §1

GalNAc(b1-3)GlcNAc = molecular target: GalNAc(b1-3)GlcNAc
How it was run: as §1

GalNAc(b1-4)GlcNAc = molecular target: GalNAc(b1-4)GlcNAc
How it was run: as §1

GalNAc4S6S(b1-4)GlcNAc = molecular target: GalNAc4S6S(b1-4)GlcNAc
How it was run: as §1

[22] = molecular target: Glc(a1-6)Glc(a1-6)Glc(a1-6)Glc
How it was run: as §1

B1: AidA (Burkholderia cenocepacia) (protein)
chain: MSRVTDVLVSFDTETILKKYPNPSKNPAAPTLIDWRYVYMVTNQDNVISGQAGGELDLKAQVGDLIRWRETSLSLGFENQVVFYKFIGNVGNDLISTPTPRVAEASIPVPNTSKPEVPTCQKVANYYWSSECLKVGRVTYHFQFQIIDRNCQSQGCFSWDPFISIHN
[1]
  glycan array binding signal (z-score): -0.374
[2]
  glycan array binding signal (z-score): -0.268
[3]
  glycan array binding signal (z-score): 1.35
[4]
  glycan array binding signal (z-score): 0.594
[5]
  glycan array binding signal (z-score): 0.451
[6]
  glycan array binding signal (z-score): -0.44
[7]
  glycan array binding signal (z-score): 1.7
[8]
  glycan array binding signal (z-score): 19.7
Fuc(a1-3)GlcNAc
  glycan array binding signal (z-score): -0.017
[9]
  glycan array binding signal (z-score): 0.556
[10]
  glycan array binding signal (z-score): -0.459
Fuc(a1-4)GlcNAc
  glycan array binding signal (z-score): 3.1
[11]
  glycan array binding signal (z-score): 0.346
[12]
  glycan array binding signal (z-score): -0.277
[13]
  glycan array binding signal (z-score): 0.172
[14]
  glycan array binding signal (z-score): -0.149
[15]
  glycan array binding signal (z-score): -0.108
[16]
  glycan array binding signal (z-score): -0.557
[17]
  glycan array binding signal (z-score): -0.272
[18]
  glycan array binding signal (z-score): 1.44
[19]
  glycan array binding signal (z-score): 0.416
[20]
  glycan array binding signal (z-score): -0.507
Gal3S(b1-3)GlcNAc
  glycan array binding signal (z-score): 2.41
[21]
  glycan array binding signal (z-score): 2.38
GalNAc(a1-3)Gal
  glycan array binding signal (z-score): 0.384
GalNAc(b1-3)GlcNAc
  glycan array binding signal (z-score): -0.115
GalNAc(b1-4)GlcNAc
  glycan array binding signal (z-score): 1.43
GalNAc4S6S(b1-4)GlcNAc
  glycan array binding signal (z-score): -0.374
[22]
  glycan array binding signal (z-score): -0.597
